Screening results deposited in PubChem BioAssay by SRMLSC.
In the library only some 6.3% were active in any assay of this set; here they are far more common.
NADH coupling = blocks coupling enzymes of NAD/NADH assays; IC50, µM (titrated, usually from 10 µM); actives 0.02% (n = 65,000); coupled PK/LDH NADH assays, four targets;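 active = single-dose screening hits from any of four coupled enzyme assays that gave an IC50 when retested across doses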;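 note: the DPM-DC format reads NADH fluorescence rather than 340 nm absorbance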
Spn DPM-DC inh = S. pneumoniae DPM-DC inhibition; purified DPM-DC, PK/LDH coupled NADH fluorescence; calls only at 10 µM; actives 0.49% (n = 65,000); AID 556;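 active = the 320 compounds with the highest percent inhibition in the single-dose primary screen, excluding strongly autofluorescent ones, cut at about 32% in these data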;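 note: kinetic rate of NADH fluorescence loss reporting ADP formed by the decarboxylase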
Fluor 339 460 = intrinsic fluorescence of library compounds, ex339/em460 – biochemical, MLSMR library, data from DPM-DC assay, artefact control, profiling panel; compound autofluorescence, ex339/em460 nm, NADH buffer; hits give high values; 1 = no-compound wells, NADH background; actives 5.5% (n = 65,000); AID 709; fluorescence fold increase at 10 µM;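 active = at 10 µM, mean starting fluorescence two-fold or more over control wells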;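 note: signal is the first read of a kinetic run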
Abs 340nm = absorbance at 340 nm | compound absorbance at 340 nm, fold over control | fold change at 10 µM | 65,000 tested, under 10 active;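 active = at 10 µM dose, initial 340 nm absorbance at least 2 fold that of control wells; inactive = change under 2 fold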;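 note: initial absorbance extrapolated from kinetic A340 decline of NADH oxidation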
Spn PMK inh = S. pneumoniae PMK inhibition; purified PMK, PK/LDH-coupled NADH absorbance 340 nm; inhibition, % at 10 µM; actives 0.49% (n = 65,000);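 active = top-ranked compounds by inhibition in the single 10 µM screen, taking a fixed number of the strongest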
Spn MK inh = inhibitors of Streptococcus pneumoniae mevalonate kinase; purified MK, PK/LDH-coupled NADH absorbance 340 nm; actives 0.48% (n = 65,000); inhibition, % at 10 µM;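 active = ranked among the strongest by inhibition in the single 10 µM screen, a fixed top-ranked set picked for dose follow-up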
A number is an active result; n = inactive; x = no result given; + = active, no number; ! = repeats disagree.

SMILES	NADH coupling	Spn DPM-DC inh	Fluor 339 460	Abs 340nm	Spn PMK inh	Spn MK inh
O=C(CSc1oc(-c2ccco2)nc1S(=O)(=O)c1ccc(F)cc1)NCC1CCCO1 (stereo not given)	n	n	n	n	n	n
O=C(NC1CCCC1)c1ccc2nc(-c3ccco3)c(-c3ccco3)nc2c1	n	n	2.9	n	n	n
N=c1c(S(=O)(=O)c2ccccc2)cc2c(=O)n3ccccc3nc2n1CCN1CCOCC1	n	x	3.7	n	n	n
COc1ccc(CCNc2oc(-c3ccccc3OC)nc2C#N)cc1OC	n	x	3.9	n	n	n
CCCCn1c(N2CCC(Cc3ccccc3)CC2)nc2c1c(=O)[nH]c(=O)n2C	n	n	n	n	n	n
COC(=O)Nc1nnc(CCc2ccccc2)s1	n	n	n	n	n	n
CC1(c2ccncc2)Nc2ccccc2-c2nc3ccccc3n21 (stereo not given)	n	n	n	n	n	n
COc1ccccc1-c1nc(C#N)c(NCc2ccc(F)cc2)o1	n	x	3.9	n	n	n
Cc1nn(-c2ccccc2)c2sc(C(=O)OC3CCOC3=O)cc12 (stereo not given)	n	x	4.95	n	n	n
CC(=O)N1CCc2cc3nc(C)cc(C)c3cc21	n	x	4.1	n	n	n
Cc1ccc2nsnc2c1S(=O)(=O)N1CCN(CCc2ccccc2)CC1	n	n	n	n	n	n
Cn1c(=O)c2c(-c3ccccc3)n(-n3cnnc3)cc2n(C)c1=O	n	n	n	n	n	n
CCCn1c(C)nc2c(c1=O)c1nc3ccccc3nc1n2CCc1ccccc1	n	x	3.08	n	n	n
COc1ccccc1CNC(=O)c1cnc2ccccn2c1=O	n	n	n	n	n	n
COc1ccc(OC)c(-c2cc(C(=O)Nc3c(C)nn(Cc4ccc(Cl)cc4)c3C)no2)c1	n	n	n	n	n	n
CC(=O)Nc1nc(CC(=O)c2ccccc2)cs1	n	n	n	n	n	n
Fc1cccc(-n2c(-c3ccco3)nc3nc4ccccc4nc32)c1	n	x	3.6	n	n	n
C=CCn1c(-c2ccc(OC)cc2)nc2ccccc21	n	n	n	n	n	n
COC(=O)c1ccc(Nc2ncnc3c2cnn3-c2cccc(C)c2)cc1	n	x	2.15	n	n	n
O=C(CSc1ncnc2c1cnn2-c1ccccc1)Nc1ccc2c(c1)OCO2	n	+	n	n	n	n
CCn1c(SCc2cccc(C(F)(F)F)c2)nnc1-c1ccco1	n	n	n	n	n	n
Cc1cc(C)c(C#N)c(N2CCSCC2)n1	n	n	2.71	n	n	n
CCOC(=O)N1CCN(C(=O)c2cn(CC(C)C)c(=O)c3c2c2ccccc2n3C)CC1	n	x	4.2	n	n	n
COCCSc1ccccc1C(=O)NCC1CCCO1 (stereo not given)	n	n	n	n	n	n
C=CCN(CC=C)c1nc2ccccc2nc1C(C#N)C(=O)OCCOC (stereo not given)	n	n	2.2	n	n	n
SMILES	NADH coupling	Spn DPM-DC inh	Fluor 339 460	Abs 340nm	Spn PMK inh	Spn MK inh
Cc1nc2n(n1)C(c1ccccc1)C1=C(CC(c3ccco3)CC1=O)N2 (stereo not given)	n	n	n	n	n	n
O=C(CN1C(=O)c2cccc3cccc1c23)N1CCN(Cc2ccc3c(c2)OCO3)CC1	n	n	2.01	n	n	n
CN(C(=O)c1ccncc1)c1nnc(-c2ccccn2)s1	n	n	3.07	n	n	n
CCCn1c(=O)c(C(=O)Nc2ccncc2)c(O)c2ccccc21	n	n	n	n	n	n
O=C(O)c1ccc(N2C(=O)CC(Cc3ccccc3)C2=O)cc1 (stereo not given)	n	n	n	n	n	n
COCC(=O)Nc1ccc(-c2cn3cccnc3n2)cc1	n	x	5.2	n	n	n
CN(C)c1ccc(-c2nn3c(-c4ccncc4)nnc3s2)cc1	n	n	n	n	n	n
COc1ccc2[nH]c(=O)c(CN(Cc3ccco3)Cc3nnnn3Cc3ccccc3)cc2c1	n	n	2.3	n	n	n
COc1ccc(-c2cc(C(F)(F)F)n3ncc(C(=O)NCc4ccco4)c3n2)cc1	n	x	2.18	n	n	n
CN(C(=O)CSc1nc2c(c(=O)[nH]1)CCCC2)C1CCCCC1	n	n	n	n	n	n
CS(=O)(=O)N(CC(=O)N1CCN(Cc2ccccc2)CC1)C1CCCCC1	n	n	n	n	n	n
Cc1ccccc1OCCNC(=O)CNC(=O)c1ccccc1O	n	x	3.71	n	n	n
O=c1oc2c3c4c(cc2c2c1CCC2)OCCN4CCC3	n	x	2.19	n	n	n
COc1cc(OC)c(C2CC(=O)N3CN(c4ccccc4)CSC3=C2C#N)cc1OC (stereo not given)	n	n	n	n	n	64.0
Cc1csc(SCc2c(C(=O)O)oc3ccccc23)n1	n	n	n	n	n	n
CCOC(=O)c1cnc(-n2cc(C)cn2)nc1Nc1ccccc1OC	n	n	n	n	n	n
COc1ccc2[nH]c(=O)c(CN(CC3CCCO3)C(=O)Nc3ccc(F)cc3)cc2c1 (stereo not given)	n	n	2.3	n	n	n
COC(=O)c1cc(=O)nc2sc(-c3cccs3)nn12	n	x	2.7	n	n	n
CCOC(=O)c1cc(C#N)c(SCC(=O)c2cc(C#N)c(SC)nc2C)[nH]c1=O	n	x	2.04	n	n	n
Cc1nc2[nH]c(=O)c3c(n2n1)NC1=C(C(=O)CC(C)(C)C1)C3c1ccccc1 (stereo not given)	n	x	4	n	n	n
CCN1CCCC1CN(Cc1cc2cc(OC)ccc2[nH]c1=O)C(=O)NCc1ccccc1 (stereo not given)	n	x	4.3	n	n	n
O=C(Cn1cccc1)N1CCN(C(c2ccccc2)c2ccccc2)CC1	n	n	n	n	n	n
O=S1(=O)N=C(Nc2ccc(O)c(CN3CCCCC3)c2)c2ccccc21	n	n	n	n	n	n
O=C(Nc1cccc(-c2cnc3ccccc3n2)c1)c1ccco1	n	n	n	n	n	n
COC(=O)c1c(NC(=O)c2ccoc2C)sc2c1CCC2	n	+	2.4	n	n	n
SMILES	NADH coupling	Spn DPM-DC inh	Fluor 339 460	Abs 340nm	Spn PMK inh	Spn MK inh
O=C1CCCc2nc(N3CCN(C(c4ccccc4)c4ccccc4)CC3)ncc21	n	n	n	n	n	n
Cc1cccc(NC(=O)c2cc(N3CCOCC3)nc3ccccc23)c1	n	n	n	n	n	n
COc1ccc(CN2CC(C(=O)NCCN3CCOCC3)CC2=O)cc1 (stereo not given)	n	n	n	n	n	n
O=C(NC12CC3CC(CC(C3)C1)C2)C1CCCN1C(=O)NC1CCCCC1 (stereo not given)	n	n	n	n	n	n
Cc1occc1-c1nnc(SCC(=O)NC(C)(C)C)n1C(C)c1ccccc1 (stereo not given)	n	n	n	n	n	n
CN(C(=O)c1ccccn1)c1nnc(-c2ccncc2)s1	n	x	2.26	n	n	n
CC(=O)Nc1ccc2c(c1)C(=O)N(C1CCCCC1)C2=O	n	x	3.8	n	n	n
Cc1ccc2[nH]c(=O)c(CN(CCO)C(=O)NCc3ccccc3)cc2c1	n	n	n	n	n	n
